TDP1 cell noCPT: qHTS for Inhibitors of human tyrosyl-DNA phosphodiesterase 1 (TDP1): qHTS in cells in absence of CPT | AID 686978, 2013 | Potency, µM (doses to about 46.2 µM), for inactives: at the highest dose activity change, negative = growth inhibition, actives largely listed as inhibitors | DT40 Tdp1-/- hTDP1 cells, no CPT, ATP luminescence, 48 h | 420,000 tested, 15% active; also: potency is read from the fitted curve at half-maximal effect; nearly all actives have a fitted effect of over 55% in size
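Seeded 400 DT40-hTDP1 cells/well (vehicle DMSO, no 20 nM CPT); pinned compounds; ≥48 hr at 37 °C; CellTiter-Glo luminescence as viability measure.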
ELG1 DNA repair: qHTS screen for small molecules that inhibit ELG1-dependent DNA repair in human embryonic kidney (HEK293T) cells expressing luciferase-tagged ELG1; HEK293T ELG1-luciferase reporter, luminescence, 16 h; DNA damage induced by 5-fluorouridine; Potency, µM (series often up to 46.1 µM), for inactives: at the highest dose activity change, negative = inhibition, actives largely listed as inhibitors; 330,000 tested, 2.3% active; also: potency is read from the fitted curve at half-maximal effect; nearly all actives have a fitted effect of over 55% in size
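Cells (2,000 per well) received 5-fluorouridine plus test compound or DMSO and were incubated 16 hr at 37 °C, 5% CO2. Luciferase activity was read by luminescence 30 min after ONE-Glo addition; signal suppression marked inhibition of damage-induced ELG1 function.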
IL1B secr inh: qHTS for Inhibitors of Inflammasome Signaling: IL-1-beta AlphaLISA Primary Screen. 360,000 tested, 4.7% active. activity change, % at 57.5 µM. AID 743279, 2014. THP-1 LPS/ATP IL-1B secretion, AlphaLISA, 16 h; active compounds read low; in the data active = activity change below about -50%; inconclusive = mostly about -30% to -49%
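THP-1 cells pretreated 1 hr with compounds (up to 57.5 uM final), then stimulated with LPS (250 ng/mL final) plus ATP (1.25 mM final); secreted IL-1B measured by AlphaLISA after 16 hr, decreased signal indicating inhibition.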
RORg inh: qHTS for inhibitors of ROR gamma transcriptional activity; Potency, µM (series often up to 53.6 µM), without a hit: at the highest dose activity change, negative = inhibition, usual class: inhibitors; Drosophila S2 Gal4-RORgamma UAS-luciferase reporter, 20 h; 310,000 tested, 5.4% active; AID 2551, 2010; Nuclear receptor ROR-gamma (Mus musculus), P51450; also: potency is read from the fitted curve at half-maximal effect; nearly all actives have a fitted effect of over 60% in size
Target sequence (P51450 whole entry, looked up, the tested form may be a part): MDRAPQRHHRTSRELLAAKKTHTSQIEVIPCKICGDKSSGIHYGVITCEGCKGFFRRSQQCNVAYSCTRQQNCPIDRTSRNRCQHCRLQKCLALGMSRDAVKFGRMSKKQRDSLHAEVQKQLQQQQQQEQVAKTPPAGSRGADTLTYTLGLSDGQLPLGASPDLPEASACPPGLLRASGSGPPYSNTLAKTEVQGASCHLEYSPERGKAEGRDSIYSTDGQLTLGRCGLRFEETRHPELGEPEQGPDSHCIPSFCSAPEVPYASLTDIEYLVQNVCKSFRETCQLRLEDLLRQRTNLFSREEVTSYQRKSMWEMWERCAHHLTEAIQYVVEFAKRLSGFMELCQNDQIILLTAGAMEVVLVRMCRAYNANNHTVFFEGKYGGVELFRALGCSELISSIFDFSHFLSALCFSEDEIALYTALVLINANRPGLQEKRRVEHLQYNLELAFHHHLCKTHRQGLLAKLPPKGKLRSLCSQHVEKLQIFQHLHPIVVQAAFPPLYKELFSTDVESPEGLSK
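Stable Schneider cell line, Gal4 DNA-binding domain fused to ROR gamma, UAS-luciferase. Cmpd 1 hr RT → CuSO4 700 uM final → 20 hr RT → luciferase reagent 10 min → luminescence.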
Gal4-VP16 FLuc: VP16 counterscreen qHTS for inhibitors of ROR gamma transcriptional activity; Drosophila S2 Gal4-VP16 UAS-luciferase, luminescence, 20 h; Potency, µM (titrated, usually from 53.6 µM), for inactives: top-dose activity, negative = inhibition, hits mostly inhibitors; 310,000 tested, 3.5% active;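 also: Gal4-VP16 expression switched on by copper sulfate through the metallothionein promoter; potency is read from the fitted curve at half-maximal effect; nearly all actives have a fitted effect of over 50% in size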
TDP1 cell CPT: qHTS for Inhibitors of human tyrosyl-DNA phosphodiesterase 1 (TDP1): qHTS in cells in presence of CPT; chicken DT40 Tdp1-/-;hTDP1 cells + 20 nM CPT, ATP luminescence, 48 h; Potency, µM (titrated, usually from 46.2 µM), inactives show top-dose activity change, negative = growth inhibition, hits mostly inhibitors; 420,000 tested, 12% active; AID 686979, 2013; also: potency is read from the fitted curve at half-maximal effect; nearly all actives have a fitted effect of over 55% in size
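Cell growth measured by CellTiter-Glo luminescence after a minimum 48 h, 37 C compound exposure with 20 nM CPT in Tdp1-knockout DT40 cells stably expressing hTDP1, seeded 400/well; qHTS titration format.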
Starred values were filed as active, the others as inactive; ? = inconclusive; . = no result given. In the library only some 21% were active in any assay of this set; here they are far more common. Unless noted, calls follow the shape of the dose curve; as a rule, active = well fitted curve in the direction sought with a large enough effect; inconclusive = small, poorly fitted or top-dose-only effect, or another doubt; inactive = no such curve, though single readings can be large; an effect the other way counts as inactive or inconclusive. % is scaled to controls: 0 for no effect and ±100 for the full control effect.

SMILES	TDP1 cell noCPT	ELG1 DNA repair	IL1B secr inh	RORg inh	Gal4-VP16 FLuc	TDP1 cell CPT
O=c1c2ccccc2nnn1CSc1nc2ccccc2c(=O)n1CCCO	-16%	2%	-13	10µM*	-12%	-25%
CN(CC(=O)Nc1cccc(F)c1)CC(=O)N1CCCCC1	6%	0%	8	.	.	0%
CCC(=O)N1CCc2cc(Br)cc(S(=O)(=O)CCC(=O)Nc3ccc(C)c(C)c3)c21	1%	.	.	.	.	12%
Cc1ccc(Cc2c(-c3ccc(C#N)cc3)nc3c(C)cc(Br)cn23)cc1	?	.	7	.	.	?
CCCOc1ccc(N2CC(C(=O)Nc3cccc(Cl)c3Cl)CC2=O)cc1 (stereo unspecified)	-17%	.	.	.	.	?
Cc1ccccc1C1N=C2Oc3ccccc3C=C2C(=O)N1 (stereo unspecified)	5.8µM*	.	-5	.	.	6.5µM*
CC(C)c1ccc(NC2CCCN(C(=O)CCN3CCCCO3)C2)cc1 (stereo unspecified)	-17%	-1%	11	17%	3%	-1%
COc1ccc(NS(=O)(=O)c2cccc(C(=O)N/N=C(\C)c3cccnc3)c2)cc1	-8%	3%	17	.	.	-17%
COc1c(C)cccc1C(=O)Nc1ccc(N2CCOCC2)c(Cl)c1	?	?	-69*	17%	-15%	?
COc1cc(S(=O)(=O)N2CCOCC2)ccc1NC(=O)COC(=O)/C=C/c1cc(OC)c(OC)c(OC)c1	?	0%	38	.	.	?
O=C(CCc1ccccc1)NCCSCc1c(F)cccc1Cl	-18%	17%	3	?	7.9µM*	-9%
O=C(NCCCc1ccncc1)C1CCC(=O)N(CCc2cccc(F)c2)C1 (stereo unspecified)	1%	2%	-6	-12%	2%	0%
CCOC(=O)c1c(C)[nH]c(C)c1S(=O)(=O)N1CCC(C(=O)Nc2ccccn2)CC1	1%	.	.	.	.	-2%
CCc1ccccc1NC(=O)c1ccc(Cn2cc([N+](=O)[O-])cn2)cc1	-29%	-12%	0	37%	0%	-3%
CC(=O)c1ccc(S(=O)(=O)NCC(=O)NC(c2nc3ccccc3[nH]2)C(C)C)cc1 (stereo unspecified)	?	0%	1	.	.	?
COc1ccc(/C(C)=N/N=C(N)N)c(OC)c1	-26%	?	6	-5%	-4%	18µM*
Cc1ccc(S(=O)(=O)N2CCCCC2)cc1NC(=O)CCCOc1ccccc1	21µM*	7%	-4	.	.	?
Cc1cc(N(C)C)cc(C)c1/C=C/c1cc[n+](C)c2ccccc12	0.56µM*	.	.	.	.	0.56µM*
Cc1cccc(C)c1NC(=O)C1CCCN1S(=O)(=O)c1ccccc1 (stereo unspecified)	?	-6%	8	-4%	2%	-26%
Nc1ncnc2c1ncn2[C@@H]1O[C@H](CNCc2ccccc2OC2OC(CO)C(O)C(O)C2O)[C@@H](O)[C@H]1O (stereo partly specified)	-4%	13%	6	.	.	6%
O=[N+]([O-])c1ccc(/C=N/Nc2nc(N3CCCC3)nc(N3CCCC3)n2)o1	?	?	2	-26%	17%	23µM*
CCN1CCN(c2ncnc3scc(-c4ccc(C)cc4)c23)CC1	?	?	-15	11%	13%	?
CC1(C)N=C(N)N=C(N)N1c1ccccc1	0.13µM*	-7%	-7	6%	7%	0.73µM*
CCc1ccc(S(=O)(=O)c2c(C(=O)c3ccccc3)cnc3ccc(CC)cc23)cc1	15µM*	.	.	.	.	15µM*
CCCCn1c(SCC(=O)Nc2cc(C)on2)nc2cc(S(N)(=O)=O)ccc21	-4%	-25%	-17	.	.	-14%
SMILES	TDP1 cell noCPT	ELG1 DNA repair	IL1B secr inh	RORg inh	Gal4-VP16 FLuc	TDP1 cell CPT
COc1ccccc1N1CCN(C(=O)CCNS(=O)(=O)c2ccc3c(c2)CCN3C(=O)C2CC2)CC1	23µM*	.	.	.	.	16µM*
Cc1cc(C)c(S(=O)(=O)NCC23C=CC(O2)C2C(=O)N(c4ccccc4)C(=O)C23)c(C)c1 (stereo unspecified)	?	2%	-4	16µM*	?	?
COc1ccc(/C=C2\N=C(SC)NC2=O)cc1	-14%	.	-1	13µM*	?	2%
Cc1nn(Cc2ccc(Cl)cc2)c(C)c1NC(=O)c1ccc([N+](=O)[O-])cc1	?	?	-74*	?	0%	1%
Cc1nn(Cc2ccc(C(=O)Nc3nccs3)cc2)c(C)c1Cl	?	?	3	13µM*	?	-22%
CCOC(=O)C1=CCC(c2ccc(C)cc2)N(S(=O)(=O)c2ccc(C)cc2)C1 (stereo unspecified)	18µM*	.	28	.	.	23µM*
O=C(c1cc(F)ccc1F)C1CCCN(C(=O)CCc2cnccn2)C1 (stereo unspecified)	-21%	-8%	16	14%	2%	-7%
C=CCC[C@H](Cc1ccc(F)cc1)C(=O)OC[C@@H](C)NC(=O)[C@@H](CC=C)CC(=O)N[C@H](CO)Cc1ccccc1	?	-9%	-3	.	.	?
CSCCC(NC(=O)CCC(=O)OCC(=O)[C@@]1(O)CCC2[C@@H]3CCC4=CC(=O)C=C[C@]4(C)C3[C@@H](O)C[C@@]21C)C(=O)O (stereo partly specified)	-2%	20%	-55*	1%	6%	-14%
O=C(c1ccc(F)cc1)N1CCN(Cc2ccccc2)CC1	1%	-10%	-22	6%	-5%	-9%
C=CCc1cccc(/C=N/NC(=O)C(=O)Nc2ccc(C)cc2)c1O	5.2µM*	-9%	31	2.2µM*	11µM*	3.7µM*
CCOC(=O)N1CCC(NC(=O)c2ccc3c(c2)N(Cc2ccc(F)cc2)C(=O)c2ccccc2S3=O)CC1 (stereo unspecified)	?	.	.	.	.	16µM*
CCOCCCn1c(C)nc2c[n+](CC(=O)c3ccc4ccccc4c3)cc(Br)c21	2.6µM*	?	-58*	3%	-6%	2.3µM*
Cc1ccc(S(=O)(=O)N2CCCC2CNC(=O)c2ccccc2)cc1 (stereo unspecified)	-29%	-8%	11	.	.	?
COc1ccc2c(c1)OC[C@H]1[C@H]2N2C(=O)c3ccc(C)cc3NC(=O)[C@@]2(C)[C@H]1c1ccccc1	?	13%	?	.	.	23µM*
Cc1nc2ccccc2c2oc(C(=O)Nc3ccc(C(C)C)cc3)cc12	21µM*	23µM*	-2	?	-6%	?
Cc1ccnn2c(-c3ccccc3)c3c(=O)n(C)c(=O)n(C)c3c12	.	9%	.	4%	3%	.

Screening data (PubChem)
